Rows were chosen to be rich in hits. Some 6.1% of all compounds tested hit in one or more screens of this group.
TGFb inhibitor: inhibitors of TGF-b signaling | HepG2 CAGA-GFP TGF-b/SMAD3 reporter, GFP fluorescence, 18 h; TGF-beta stimulated, 500 pg/mL final | Potency, µM (titrated, usually from 46.1 µM), hits mostly inhibitors | 410,000 tested, 1.2% active | AID 588855; also: nearly all actives have a fitted effect of over 65% in size
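Read-out: total well GFP (ex488/em500-530) summed from mean per-cell fluorescence. Cells: HEPG2 CAGA-GFP, 1% FBS DMEM, 18 h at 37 degrees C with 500 pg/mL final TGF-beta. Unstimulated wells served as the full-inhibition control; stimulated DMSO wells = 0%.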
ATXN2 expr inh: reduces ATXN2 reporter expression in HEK-293 cells; 360,000 tested, 0.72% active; AID 1745845; Potency, µM (doses to about 57 µM), hits mostly inhibitors; HEK-293 ATXN2-luciferase reporter, luminescence, 24 h; also: nearly all actives have a fitted effect of over 55% in size
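ATXN2-luciferase reporter cells (luciferase flanked by upstream and downstream ATXN2 gene portions) were treated 24 h at 37 °C with compounds at up to 57 uM. SteadyGlo luminescence gave expression; GF-AFC fluorescence gave viability.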
ATXN viability: reduces viability in counter-screen for ATXN expression inhibitors; 400,000 tested, 0.49% active; S2 cells (HEK-293 line with an ATXN2-luciferase reporter) viability, CellTiter-Fluor protease fluorescence, 24 h; AID 651635; Potency, µM (series often up to 56.7 µM), most hits filed as cytotoxic; also: nearly all actives have a fitted effect of over 40% in size
VP16 counter: counter-screen for ROR gamma inhibitors: Gal4-VP16 reporter | Drosophila S2 Gal4-VP16 UAS-luciferase, luminescence, 20 h | Potency, µM (series often up to 53.6 µM), actives largely listed as inhibitors | 310,000 tested, 3.5% active | AID 2546;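 also: Gal4-VP16 expression switched on by copper sulfate through the metallothionein promoter; nearly all actives have a fitted effect of over 50% in size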
RORg inh: blocks mouse ROR gamma transcriptional activity. Potency, µM (top dose mostly 53.6 µM), actives largely listed as inhibitors. P51450. AID 2551. Drosophila S2 Gal4-RORgamma UAS-luciferase reporter, 20 h. 310,000 tested, 5.4% active; also: nearly all actives have a fitted effect of over 60% in size
Target sequence (P51450 whole entry, looked up, the tested form may be a part): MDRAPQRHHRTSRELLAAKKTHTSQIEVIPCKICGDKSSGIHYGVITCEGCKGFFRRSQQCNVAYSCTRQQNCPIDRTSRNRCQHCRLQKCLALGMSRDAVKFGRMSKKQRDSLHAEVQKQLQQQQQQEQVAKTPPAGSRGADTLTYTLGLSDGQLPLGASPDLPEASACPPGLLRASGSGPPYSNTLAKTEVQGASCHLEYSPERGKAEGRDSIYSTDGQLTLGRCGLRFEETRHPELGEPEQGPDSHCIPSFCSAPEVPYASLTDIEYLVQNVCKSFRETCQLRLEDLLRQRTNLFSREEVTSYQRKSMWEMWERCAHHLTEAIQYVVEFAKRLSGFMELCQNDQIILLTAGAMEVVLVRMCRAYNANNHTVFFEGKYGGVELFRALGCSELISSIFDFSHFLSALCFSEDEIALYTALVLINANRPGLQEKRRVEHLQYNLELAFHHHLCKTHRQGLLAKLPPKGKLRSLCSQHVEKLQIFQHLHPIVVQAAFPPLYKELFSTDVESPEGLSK
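A Gal4/UAS one-hybrid system in insect cells: metallothionein-promoter Gal4–ROR gamma fusion plus Photinus luciferase reporter. Copper sulfate 700 uM final, 20 hr ambient incubation, luminescent detection after 10 min with reagent.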
HepG2 viability: counter-screen for TGF-b inhibitors: cytotoxicity in HepG2 cells. HepG2 CAGA-GFP viability, ATP luminescence, 18 h. Potency, µM (top dose mostly 46.1 µM), hits mostly cytotoxic. 410,000 tested, 0.76% active
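CellTiter-Glo luminescence gave cytotoxicity after 18 hours at 37 degrees C. The cells were HepG2 CAGA-GFP in 1% FBS DMEM, stimulated with 500 pg/mL TGF-beta after compound addition. %Activity was normalised to no-cell wells (complete cell-killing) and DMSO (no toxicity), and curves were fitted and classified.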
Each line names hits and unclear results; the compound was inactive in the other large screens; ! = a repeat was not active. Calls follow the shape of the dose curve; as a rule, active = well fitted curve in the direction sought with a large enough effect; inconclusive = small, poorly fitted or top-dose-only effect, or another doubt; inactive = no such curve, though single readings can be large; an effect the other way counts as inactive or inconclusive.

CCOC(=O)c1cc(NC(=O)c2ccc(F)cc2)c(=O)n2c1oc1ccc(Cl)cc12	none (no result: VP16 counter, RORg inh)
CCn1nc(C)c(CCN(C)C(=O)Nc2cc(OC)c(OC)c(OC)c2)c1C	TGFb inhibitor inconclusive (no result: VP16 counter, RORg inh)
CCCCOc1ccc(CSC(=N)N)cc1Cl	TGFb inhibitor inconclusive, ATXN2 expr inh 25.1µM, ATXN viability inconclusive
O=c1c2ccccc2sn1-c1cc(S(=O)(=O)N2CCOCC2)ccc1N1CCOCC1	TGFb inhibitor 11.2µM!, VP16 counter inconclusive, RORg inh inconclusive
C/C(=N\NC(=O)C1COc2ccccc2O1)c1ccc(Cl)s1 (stereo not given)	VP16 counter 18µM, RORg inh 6.3µM
Cc1nn(-c2ccccc2)cc1/C=N/O	RORg inh inconclusive
COc1ccc(NC(=O)c2cnn(-c3ccccc3)c2C)cc1	ATXN viability inconclusive, RORg inh inconclusive (no result: ATXN2 expr inh)
C[C@@H]1C2CC(C/C2=N\NC(=O)c2ccncc2)C1(C)C (stereo not given in full)	VP16 counter 13µM, RORg inh 7.9µM (no result: ATXN2 expr inh)
COC(=O)c1ccccc1NC(=O)c1ccc2c(c1)CCN2S(=O)(=O)c1ccc(Cl)cc1	none (no result: VP16 counter, RORg inh)
O=C(C[n+]1ccccc1)N/N=C/c1ccc(Cl)c(Cl)c1	none
O=C(CSC(=S)N1CCN(c2ccccc2)CC1)Nc1nc(-c2ccccc2)c(-c2ccccc2)o1	RORg inh 10µM (no result: ATXN2 expr inh)
CCCN(C(=O)CCl)C1=CCCCC1	ATXN2 expr inh 8.4µM (no result: ATXN viability)
Cc1nc2cc(N3CCN(C)CC3)c(NC(=O)Cc3ccccc3)cc2c(=O)n1Cc1ccccc1	VP16 counter inconclusive, RORg inh 7.08µM
CCNC(=S)NNc1nncc2ccccc12	VP16 counter 3.16µM, RORg inh 0.501µM
COc1cc(/C=N/N=C2\CC3CCC2(C)C3(C)C)ccc1O (stereo not given)	VP16 counter inconclusive, RORg inh inconclusive
O=C(CSC(=S)N1CCOCC1)Nc1nc(-c2ccccc2)c(-c2ccccc2)o1	VP16 counter inconclusive, RORg inh 11.2µM
COc1cccc(-c2csc(N3CCN(C(=S)Nc4ccccc4OC)CC3)n2)c1	VP16 counter inconclusive, RORg inh 7.9µM
CCOc1cc(S(=O)(=O)NC2CCCC2)ccc1Cl	TGFb inhibitor inconclusive
O=C(CCc1ccccc1)NNC(=S)NC(=O)c1ccc(Cl)cc1	TGFb inhibitor inconclusive, VP16 counter 11µM, RORg inh 13µM
C(=N\Nc1nc2ccccc2s1)/c1ccc2c(c1)OCO2	VP16 counter 7.1µM, RORg inh 7.9µM
COC(=O)c1ccccc1NC(=O)c1c(NC(=O)c2ccco2)sc2c1CCC(C(C)(C)C)C2 (stereo not given)	none (no result: VP16 counter, RORg inh)
COc1ccc(/C(C)=N/Nc2nncc3ccccc23)cc1	TGFb inhibitor inconclusive, RORg inh inconclusive
Cc1ccc(S(=O)(=O)Nc2cc(Cl)c(O)c3ncccc23)cc1	TGFb inhibitor 6.31µM, ATXN2 expr inh 11.2µM, VP16 counter 1.26µM, RORg inh 0.708µM, HepG2 viability 2.82µM
CCCn1c(=N)c(C(=O)NC(C)c2ccccc2)cc2c(=O)n3ccccc3nc21 (stereo not given)	none (no result: ATXN2 expr inh, ATXN viability, VP16 counter, RORg inh)
Cc1cccc(OCCn2c(S(=O)(=O)O)nc3ccccc32)c1	none
Cc1c(C(=O)NC(=S)Nc2ccc(N3CCOCC3)cc2)cccc1[N+](=O)[O-]	RORg inh 8.9µM
O=C(c1cc2ccccc2o1)N1CCOCC1	none (no result: VP16 counter, RORg inh)
O=C(c1ccc2c3n(nc2c1)-c1ccccc1CO3)N1CCCCC1	VP16 counter inconclusive, RORg inh inconclusive, HepG2 viability 7.08µM
COCCCN1CN(Cc2ccco2)CNC1=S	none
Cc1cc(-c2ccccc2)nc(N/N=C/c2cccnc2)n1	none
O=C(CCc1ccccc1)NNC(=O)c1ccc(Cl)cc1	none
Cc1cc(C(=O)Nc2c(F)cc(F)cc2Br)cs1	none
CC1Cc2ccccc2N1C(=S)Nc1cccc(S(=O)(=O)N(C)C)c1 (stereo not given)	TGFb inhibitor inconclusive, RORg inh inconclusive
CCc1ccc(NC(=O)N2CCN(Cc3nc4ccc(C)cc4o3)CC2)cc1	none (no result: VP16 counter, RORg inh)
CCCCN(C)c1c(C)nc2ccc(C(=O)Nc3cc(-c4ccccc4)ccc3OC)cn12	TGFb inhibitor inconclusive, ATXN2 expr inh inconclusive, ATXN viability inconclusive, HepG2 viability 13µM (no result: VP16 counter, RORg inh)
CNC(=S)Nc1ccc([N+](=O)[O-])cc1C	none
CCN1CCCc2cc(CN(CCN3CCOCC3)C(=S)Nc3cccc(OC)c3)ccc21	TGFb inhibitor inconclusive, RORg inh 7.1µM (no result: ATXN2 expr inh)
CCc1ccc2c(c1)NC(c1ccc(F)cc1)=NC(c1ccncc1)=N2	none (no result: VP16 counter, RORg inh)
COC(=O)N/N=C/c1cc(N=Nc2ccccc2Cl)ccc1O	ATXN viability inconclusive, VP16 counter 16µM, RORg inh 4µM
Cc1nc(-c2ccc(C(=O)Nc3ccccc3F)cc2)cs1	VP16 counter 8.9µM, RORg inh 8.9µM
Cc1oc2ccc(OCc3c(F)cccc3Cl)cc2c1C(=O)O	none (no result: ATXN2 expr inh)
O=C(O)CCc1ccc(-c2ccccc2)n1-c1cccc(Br)c1	TGFb inhibitor inconclusive (no result: VP16 counter, RORg inh)
Fc1ccc(NC(=S)N/N=C/c2cccc(Br)c2)c(F)c1	VP16 counter 2.5µM, RORg inh 0.71µM
C[C@@H](CO)NC(=O)c1ccc2c3n(nc2c1)-c1ccccc1CO3	ATXN2 expr inh inconclusive, VP16 counter inconclusive, RORg inh 6.31µM
S=C(NCCSCc1ccc(Cl)c(Cl)c1)Nc1ccccc1	TGFb inhibitor inconclusive (no result: VP16 counter, RORg inh)
CCCCCc1ccc(OCCCC[n+]2ccc(C)cc2)c(CCCCC)c1	TGFb inhibitor 11.2µM, ATXN viability inconclusive, VP16 counter 2.82µM, RORg inh 2µM
NNc1nncc2ccccc12	ATXN viability inconclusive, VP16 counter inconclusive, RORg inh 7.08µM! (no result: TGFb inhibitor, HepG2 viability)
Cc1ccc2[nH]c(C(=O)Nc3ccc(F)cc3)cc2c1	ATXN viability inconclusive, RORg inh 10µM
COc1ccc(CNc2ccc(S(N)(=O)=O)cc2)c(OC)c1OC	VP16 counter 20µM, RORg inh inconclusive
O=C(c1ccc2c3n(nc2c1)-c1ccc(Cl)cc1CO3)N1CCOCC1	none
O=C(CCCCCCC(=O)Nc1ccc([C@H]2O[C@@H](CSc3nc(-c4ccccc4)c(-c4ccccc4)o3)C[C@@H](c3ccc(CO)cc3)O2)cc1)NO	none (no result: TGFb inhibitor, ATXN viability, VP16 counter, RORg inh, HepG2 viability)
COc1ccc2cc(C(=O)N/N=C/c3sc4ccccc4c3O)ccc2c1	ATXN2 expr inh inconclusive, VP16 counter inconclusive, RORg inh 3.55µM
CON=C(C(=O)N[C@@H]1C(=O)N2C(C(=O)O)=C(CSC(=O)c3ccco3)CS[C@H]12)c1csc(N)n1	none (no result: TGFb inhibitor, ATXN viability, VP16 counter, RORg inh, HepG2 viability)

Compound activity from PubChem.
